An excerpt weighted towards active compounds, which were near 7.2% of everything screened.
Bfl-1 A1 inh = caspase 3/7 activation in MEF A1-2A-BIM cells, primary screen, A1 inhibitor project, cell-based, luminescence, HTS | Caspase-Glo 3/7 luminescence, 3 h; percent of clofoctol response, vehicle zero | caspase activation, % (concentration not given with the values) | hit rate 0.066% among 330,000 | AID 2462, 2010;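 active = over half of replicate activation scores above 10%, or exactly half above 10 with the replicate mean above 10; inconclusive = replicate mean below 10 yet half the replicates above 10; inactive = over half of replicates below 10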
ALR H2O2 inh = inhibitors of human ALR sulfhydryl oxidase, primary screen, biochemical, H2O2 detection, HRP-luminol luminescence, single point; FAD-linked sulfhydryl oxidase ALR (Homo sapiens), P55789; purified ALR, DTT oxidation; inhibition, % (no concentration beside the values); hit rate 3.8% among 290,000;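 active = mean replicate inhibition above about 79%, with every replicate also reaching it, limit read from the data; inconclusive = only one of the two criteria met; inactive = mean below limit and not every replicate reaching it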
SUMO Mot1 rescue = yeast Mot1-301 growth rescue at high temperature, primary screen, SUMOylation pathway inhibitor project, S. cerevisiae, ATP luminescence, 38.5C. hit rate 1% among 320,000. growth rescue, % at 18.8 µM. S. cerevisiae Mot1-301 growth rescue; percent above DMSO median, 100 means doubled;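 active = every valid replicate shows activation above 250% relative to neutral control wells; inactive = the rest, any valid replicate at or below 250%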
AHR activator = AHR activators, primary screen, cell-based, luminescence, luciferase reporter, human | Aryl hydrocarbon receptor (Homo sapiens), P35869 | hit rate 2.5% among 320,000 | AHR-responsive luciferase reporter cells | activation, % at 5 µM | AID 2796, 2010; in the data active = activation above about 47%
Efflux pump mplx = inhibitors of Candida efflux pumps in yeast, primary screen, S. cerevisiae, Nile Red, multiplex | S. cerevisiae Candida pump triplex | inhibition, % at 10 µM | hit rate 0.44% among 330,000;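 active = plate passing quality check with inhibition over a set limit, or well fluorescence over plate mean plus 4 SD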;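 note: Nile Red retained in pooled yeast measured as flow cytometry median fluorescence; higher means more Nile Red kept so more efflux inhibition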
VLA-4 inh = inhibition in human VLA-4 binding assay, primary screen, VLA-4 allosteric modulator project, MLPCN library, flow cytometry, VLA-4 expressing cells. inhibition, % (about 7 µM as worked out from the volumes in the protocol). Integrin alpha-4 (Homo sapiens), P13612. hit rate 0.2% among 330,000. ligand binding flow cytometry. AID 2557, 2010; in the data active = inhibition above about 50%
Target sequence (P13612 whole entry, looked up): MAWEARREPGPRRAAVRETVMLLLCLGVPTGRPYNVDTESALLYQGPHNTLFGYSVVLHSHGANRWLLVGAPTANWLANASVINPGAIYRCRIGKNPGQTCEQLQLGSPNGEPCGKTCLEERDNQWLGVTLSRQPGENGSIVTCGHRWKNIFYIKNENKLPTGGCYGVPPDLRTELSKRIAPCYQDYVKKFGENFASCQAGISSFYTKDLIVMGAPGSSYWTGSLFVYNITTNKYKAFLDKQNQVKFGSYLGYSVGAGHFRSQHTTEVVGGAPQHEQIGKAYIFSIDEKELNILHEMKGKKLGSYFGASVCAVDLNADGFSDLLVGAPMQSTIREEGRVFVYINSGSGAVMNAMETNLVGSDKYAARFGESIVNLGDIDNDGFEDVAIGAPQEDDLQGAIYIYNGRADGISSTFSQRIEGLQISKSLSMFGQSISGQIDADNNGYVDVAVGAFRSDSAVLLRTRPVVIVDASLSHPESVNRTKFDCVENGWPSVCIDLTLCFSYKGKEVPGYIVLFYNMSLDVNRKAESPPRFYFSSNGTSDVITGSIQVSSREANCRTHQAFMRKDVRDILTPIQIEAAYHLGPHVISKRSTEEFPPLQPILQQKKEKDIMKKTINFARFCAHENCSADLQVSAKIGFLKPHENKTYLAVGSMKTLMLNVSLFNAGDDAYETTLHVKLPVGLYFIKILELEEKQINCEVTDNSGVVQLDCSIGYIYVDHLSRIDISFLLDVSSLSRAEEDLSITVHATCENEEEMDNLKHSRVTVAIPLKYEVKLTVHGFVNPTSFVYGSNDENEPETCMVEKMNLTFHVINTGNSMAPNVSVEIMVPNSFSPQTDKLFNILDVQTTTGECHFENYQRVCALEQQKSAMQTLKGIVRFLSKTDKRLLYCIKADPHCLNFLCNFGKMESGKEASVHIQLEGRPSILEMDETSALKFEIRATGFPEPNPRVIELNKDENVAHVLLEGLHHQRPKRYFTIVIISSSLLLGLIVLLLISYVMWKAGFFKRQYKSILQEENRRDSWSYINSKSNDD
AHR act confirm = AHR activators, confirmation, cell-based, luminescence, luciferase reporter, human. activation, % at 9 µM. shares compounds with AHR activator. human cells, AHR-responsive luciferase reporter. hit rate 87% among 2,300. AID 2845, 2010; in the data active = activation above about 49%;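 note: HepG2 hepatoma cells carrying a DRE-driven firefly luciferase reporter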
PXR counter = human PXR activators, counter-screen for AHR activator project, cell-based, luciferase luminescence | shares compounds with AHR activator | activation, % at 11.6 µM | cell-based PXR reporter | hit rate 88% among 2,300 | AID 434939, 2010; in the data active = activation above about 11%;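 note: human hepatoma DPX-2 cells expressing full-length human PXR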
Numbers stand for hits; i = inactive; ? = inconclusive; nt = no result given.

SMILES	Bfl-1 A1 inh	ALR H2O2 inh	SUMO Mot1 rescue	AHR activator	Efflux pump mplx	VLA-4 inh	AHR act confirm	PXR counter
CCc1cc(=O)oc2c(C)c(OCC(=O)NCCCN3CCCC3=O)ccc12	i	i	i	i	i	i	nt	nt
Cc1ccc(-n2nc3ccc(N)cc3n2)cc1	i	i	i	88.4	i	i	76.0	i
COCCCn1c(C)csc1=Nc1cccnc1	i	i	i	i	i	i	nt	nt
S=C(NCc1ccccc1)Nc1ccncc1	i	i	i	i	i	i	nt	nt
CCCc1nn2c(=O)cc(CSCC(=O)Nc3cccc(OC)c3)nc2s1	i	i	i	i	i	i	nt	nt
O=C(Nc1ccc(Br)cc1)N1CCc2ccccc2C1	i	i	i	98.3	i	i	155.7	55.2
O=C(c1ccc2ccccc2n1)N1CCN(c2ccccc2O)CC1	i	97.9	i	91.8	i	i	106.5	40.3
Cc1ccccc1Nc1nc(-c2ccccc2)c(C(=O)Nc2cccnc2)s1	i	i	i	81	i	i	57	65
CN1C(=O)/C(=C\c2ccccc2OCc2ccccc2)SC1=S	i	i	i	80.6	i	i	87.1	19.1
Cc1ccc(Nc2nc(CSc3nnnn3-c3ccccc3)cs2)cc1	i	i	i	i	i	i	nt	nt
O=C(CN1CCCC1)Nc1c(C(=O)C2CC2)oc2ccccc12	i	i	i	i	i	i	nt	nt
Cc1c(C(=O)Nc2ccc(S(=O)(=O)N3CCOCC3)cc2)cccc1[N+](=O)[O-]	i	i	i	i	i	i	nt	nt
CN1C(=O)/C(=C/c2ccccc2OCc2ccccc2F)NC1=S	i	i	i	93	i	i	79	85
COc1ccc(NC(=O)Nc2cccnc2)c(OC)c1	i	i	i	91	i	i	115	12
Cn1ccc2cc(NC(=O)Nc3cccnc3)ccc21	i	i	i	89	i	i	55	21
COc1ccc(-c2cnc3c(-c4ccc(F)cc4)cnn3c2N)cc1	i	nt	i	i	i	i	nt	nt
c1ccc(Nc2nc(-c3ccccn3)cs2)cc1	i	i	i	116.3	i	i	52.6	nt
O=C(c1cccc(F)c1)N1CCCC(C(=O)N2CCN(c3ccccc3)CC2)C1 (centres undefined)	i	i	i	i	i	i	nt	nt
CC(=O)Nc1ccc2cc3ccc(NC(C)=O)cc3nc2c1	i	i	i	107.0	i	i	81.2	nt
CCOc1ccccc1NC(=S)Nc1ncccc1C	i	i	i	121.8	i	i	80.6	52.4
CCN(CC)CCNC(=O)c1ccc(NC(=O)C2CC(=O)N(c3ccc4c(c3)OCCO4)C2)cc1 (centres undefined)	i	i	i	i	i	i	nt	nt
O=C(CN1CCCC1)Nc1ccccc1Cl	i	i	i	i	i	i	nt	nt
O=C(CNc1ccc2ccccc2c1)N/N=C/c1ccc([N+](=O)[O-])o1	i	i	i	126.5	i	i	63.0	11.4
CC1C(=O)N2CCCc3cc(S(=O)(=O)N(C)CCC#N)cc1c32 (centres undefined)	i	i	i	i	i	i	nt	nt
N#Cc1nc(Cl)c(Cl)c(NN)c1Cl	i	i	i	i	i	i	nt	nt
SMILES	Bfl-1 A1 inh	ALR H2O2 inh	SUMO Mot1 rescue	AHR activator	Efflux pump mplx	VLA-4 inh	AHR act confirm	PXR counter
CC(=O)/C(N=Nc1ccc2c(c1)OCO2)=C(\C)O	i	i	i	112.3	i	i	94.7	i
O=C(CSc1nc2ccccc2s1)NCc1ccc2c(c1)OCO2	i	98.5	i	79.6	i	i	105.6	41.6
CC(C)(C)NC(=O)c1ccccc1NC(=O)C1CCCO1 (centres undefined)	i	i	i	i	i	i	nt	nt
Nc1nc(CSc2n[nH]c(-c3ccccc3)n2)nc(Nc2ccccc2)n1	i	i	i	i	i	i	nt	nt
c1ccc(-c2nnc3n2N=C(c2ccc4c(c2)OCO4)CS3)nc1	i	nt	i	93.8	i	i	i	12.9
O=C(COc1ccc2c(-c3ccccc3)cc(=O)oc2c1)NCCCn1ccnc1	i	i	i	i	i	i	nt	nt
Cc1cc(N2CCN(c3ccccc3)CC2)nc2ccccc12	i	i	i	124.9	i	i	106.0	19.6
CCn1nc(NC(=O)C(C)(C)C)c2cc3cccc(C)c3nc21	i	i	i	84.5	i	i	88.8	138.9
O=c1[nH]c(-c2ccc(O)cc2)nc2scc(-c3cccs3)c12	i	i	i	123.9	i	i	86.5	22.7
O=C(CC(=O)Nc1cc(Cl)ccc1Cl)Nc1cc(Cl)ccc1Cl	i	nt	i	i	i	i	nt	nt
CSc1nnc(C2CCN(CC(=O)Nc3ccccc3N3CCOCC3)CC2)n1C	i	nt	i	i	i	i	nt	nt
O=C(Nc1ccc2c(c1)OCO2)c1cccc(S(=O)(=O)N2CCOCC2)c1	i	i	i	112	i	i	91	36
CC(=O)NC1(c2ccccc2)CCN(CC(=O)N2CCC(C)CC2)CC1	i	i	i	i	i	i	nt	nt
Oc1c(C(c2ccccc2)N2CCc3ccccc3C2)sc2ncnn12 (centres undefined)	i	i	i	89.2	i	i	86.2	39.8
CCOc1ccc(NC(=S)N=Nc2c(O)[nH]c3ccccc23)cc1	i	i	i	i	i	i	nt	nt
CC1CCN(c2ccc(NC(=S)NC(=O)c3ccc(-c4cccc([N+](=O)[O-])c4)o3)cc2)CC1	i	i	i	82.1	i	i	i	14.7
CC(=O)N(c1ccc(Cl)cc1)c1nc(C)cc(C)c1C#N	i	i	i	101.7	i	i	112.2	109.7
CCCS(=O)(=O)Nc1c(OC)ccc2c1c(C(=O)OCC)c(C)n2C	i	nt	i	84.7	i	i	74.2	118.9
Cc1occc1C(=O)Nc1ccc2c(c1)OCO2	i	i	i	125	i	i	51	47
CC1(C2CC2)NC(=O)N(CC(=O)Nc2ccc(SC(F)F)cc2)C1=O (centres undefined)	i	i	i	i	i	i	nt	nt
COCCSc1nnc(NC(=O)c2ccc3c(c2)OCO3)s1	i	i	i	99.5	i	i	89.4	26.9
COC/C=C/C1=CC2=CC(=O)C(C)(OC(=O)c3cnc4ccccc4n3)C(=O)C2=CN1Cc1ccccc1 (centres undefined)	i	i	i	i	i	i	nt	nt
COc1ccc(/C=C/C(=O)c2oc3ccc(F)cc3c2C)cc1	i	i	i	81	i	i	130	75
O=S(=O)(c1ccc(Nc2ccc3c(c2)OCO3)nc1)N1CCOCC1	i	i	i	i	i	i	nt	nt
O=C(NCc1ccc2c(c1)OCO2)c1cc(-c2cc(Cl)ccc2O)n[nH]1	i	i	i	i	i	i	nt	nt
O=C1Oc2ccccc2C2(O)C3CCCCCC3C12 (centres undefined)	i	i	i	i	i	i	nt	nt
